Experiments:
Experiment in all cases: DAPPL (digital affinity profiling via proximity ligation, sequencing); 10 mM Tris-HCl pH 7.5, 50 mM NaCl, 1 mM DTT, 4% glycerol, room temperature, 30 min; GST-TFs on glutathione beads, 16-mer random dsDNA library, 0.1% formaldehyde crosslink after washing; high values mean tight binding
Details in all cases: protein: recombinant; tags: N-terminal GST; dsDNA, one strand shown
ELK1 = biological target: T1, ELK1 (Homo sapiens, UniProt P19419 1-428)
T1 sequence: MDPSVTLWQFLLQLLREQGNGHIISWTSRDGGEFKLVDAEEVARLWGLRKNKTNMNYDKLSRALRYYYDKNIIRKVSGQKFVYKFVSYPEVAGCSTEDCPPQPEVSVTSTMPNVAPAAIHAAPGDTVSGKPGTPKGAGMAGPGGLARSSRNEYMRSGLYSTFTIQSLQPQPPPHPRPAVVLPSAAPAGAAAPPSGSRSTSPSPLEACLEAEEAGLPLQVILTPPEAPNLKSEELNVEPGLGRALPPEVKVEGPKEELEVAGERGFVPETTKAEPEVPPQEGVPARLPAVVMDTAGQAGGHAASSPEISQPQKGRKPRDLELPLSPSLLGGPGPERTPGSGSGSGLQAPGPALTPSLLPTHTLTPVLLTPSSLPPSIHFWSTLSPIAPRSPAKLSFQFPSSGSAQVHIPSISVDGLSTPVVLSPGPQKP
How it was run: (§1)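 Pools were built from human transcription factors expressed in yeast as GST fusions, captured on glutathione beads and DNA-barcoded, along with a tag-only sample. Incubation with 200 nmole of a 16-mer random double-stranded DNA library lasted 30 min at room temperature in Tris/NaCl/DTT/glycerol buffer, and was followed by washing, 0.1% formaldehyde crosslinking, proximity ligation, PCR amplification and Illumina NextSeq500 sequencing. Binding signal is the quotient of each hexamer's read frequency for a factor and its frequency for the tag-only sample.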

GABPA = biological target: T2, GABPA (Homo sapiens, UniProt Q06546 1-454)
T2 sequence: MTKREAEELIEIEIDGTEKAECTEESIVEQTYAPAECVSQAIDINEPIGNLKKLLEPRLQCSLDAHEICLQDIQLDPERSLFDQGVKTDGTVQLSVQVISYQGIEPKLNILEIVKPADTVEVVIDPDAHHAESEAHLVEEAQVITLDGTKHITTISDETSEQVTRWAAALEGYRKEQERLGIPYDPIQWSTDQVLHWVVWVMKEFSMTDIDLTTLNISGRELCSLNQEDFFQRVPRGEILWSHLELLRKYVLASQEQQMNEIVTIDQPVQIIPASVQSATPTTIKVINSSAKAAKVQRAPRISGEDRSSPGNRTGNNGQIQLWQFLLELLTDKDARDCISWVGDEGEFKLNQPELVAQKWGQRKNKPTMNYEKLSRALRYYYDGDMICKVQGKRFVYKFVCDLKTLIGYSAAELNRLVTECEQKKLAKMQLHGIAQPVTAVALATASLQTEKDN
How it was run: as §1

ELF1 = ELF1 (Homo sapiens, UniProt P32519 1-619)
Sequence of ELF1 (P32519 whole entry): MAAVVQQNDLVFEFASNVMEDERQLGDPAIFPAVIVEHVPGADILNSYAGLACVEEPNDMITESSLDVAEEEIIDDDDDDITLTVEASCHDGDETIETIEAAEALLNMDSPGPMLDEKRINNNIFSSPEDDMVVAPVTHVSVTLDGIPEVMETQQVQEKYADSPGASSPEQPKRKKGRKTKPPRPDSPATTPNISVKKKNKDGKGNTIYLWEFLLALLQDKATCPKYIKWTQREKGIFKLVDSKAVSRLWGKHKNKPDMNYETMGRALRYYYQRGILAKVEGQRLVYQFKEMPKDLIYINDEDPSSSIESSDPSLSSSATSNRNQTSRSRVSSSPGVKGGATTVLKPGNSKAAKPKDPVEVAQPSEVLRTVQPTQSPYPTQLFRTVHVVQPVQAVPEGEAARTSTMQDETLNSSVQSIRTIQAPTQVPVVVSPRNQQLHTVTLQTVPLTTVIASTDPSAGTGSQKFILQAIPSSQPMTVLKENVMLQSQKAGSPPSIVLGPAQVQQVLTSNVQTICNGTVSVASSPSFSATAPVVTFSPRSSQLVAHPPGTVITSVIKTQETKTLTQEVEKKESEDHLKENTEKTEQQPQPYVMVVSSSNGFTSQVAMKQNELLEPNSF
How it was run: as §1

SPI1 = SPI1 (Homo sapiens, UniProt P17947 1-270)
How it was run: as §1

SPIB = SPIB (Homo sapiens, UniProt Q01892 1-262)
Sequence of SPIB (Q01892 whole entry): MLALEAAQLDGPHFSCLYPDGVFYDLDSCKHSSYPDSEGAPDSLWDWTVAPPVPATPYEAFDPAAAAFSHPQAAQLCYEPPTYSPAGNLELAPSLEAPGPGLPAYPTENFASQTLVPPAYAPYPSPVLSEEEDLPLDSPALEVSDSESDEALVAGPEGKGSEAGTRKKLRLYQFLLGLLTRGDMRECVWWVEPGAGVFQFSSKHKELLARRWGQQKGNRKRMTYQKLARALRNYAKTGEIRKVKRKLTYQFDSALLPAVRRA
How it was run: as §1

FEV = biological target: T3, FEV (Homo sapiens, UniProt Q99581 1-238)
T3 sequence: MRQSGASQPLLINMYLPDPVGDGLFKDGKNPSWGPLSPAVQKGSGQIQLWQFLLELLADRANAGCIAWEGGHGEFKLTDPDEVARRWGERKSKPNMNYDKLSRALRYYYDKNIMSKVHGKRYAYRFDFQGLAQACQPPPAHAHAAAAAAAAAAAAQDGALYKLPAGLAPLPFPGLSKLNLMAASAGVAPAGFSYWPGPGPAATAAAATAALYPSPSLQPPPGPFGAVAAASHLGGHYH
How it was run: as §1

ETV5 = ETV5 (Homo sapiens, UniProt P41161 1-510)
Sequence of ETV5 (P41161 whole entry): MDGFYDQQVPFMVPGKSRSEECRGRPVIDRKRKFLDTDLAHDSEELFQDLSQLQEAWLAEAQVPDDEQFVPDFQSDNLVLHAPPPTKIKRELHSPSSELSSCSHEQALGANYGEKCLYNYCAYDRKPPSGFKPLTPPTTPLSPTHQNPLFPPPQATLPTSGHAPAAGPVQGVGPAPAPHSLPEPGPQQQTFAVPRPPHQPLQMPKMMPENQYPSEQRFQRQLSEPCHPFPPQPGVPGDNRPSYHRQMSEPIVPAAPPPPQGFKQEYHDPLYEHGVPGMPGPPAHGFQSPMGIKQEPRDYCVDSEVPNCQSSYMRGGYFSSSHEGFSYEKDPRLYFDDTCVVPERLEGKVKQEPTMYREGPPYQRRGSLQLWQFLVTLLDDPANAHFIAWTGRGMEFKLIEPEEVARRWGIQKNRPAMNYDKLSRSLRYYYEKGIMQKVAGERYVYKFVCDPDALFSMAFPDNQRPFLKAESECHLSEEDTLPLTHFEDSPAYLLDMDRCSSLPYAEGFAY
How it was run: as §1

ELF4 = ELF4 (Homo sapiens, UniProt Q99607 1-663)
Sequence of ELF4 (Q99607 whole entry): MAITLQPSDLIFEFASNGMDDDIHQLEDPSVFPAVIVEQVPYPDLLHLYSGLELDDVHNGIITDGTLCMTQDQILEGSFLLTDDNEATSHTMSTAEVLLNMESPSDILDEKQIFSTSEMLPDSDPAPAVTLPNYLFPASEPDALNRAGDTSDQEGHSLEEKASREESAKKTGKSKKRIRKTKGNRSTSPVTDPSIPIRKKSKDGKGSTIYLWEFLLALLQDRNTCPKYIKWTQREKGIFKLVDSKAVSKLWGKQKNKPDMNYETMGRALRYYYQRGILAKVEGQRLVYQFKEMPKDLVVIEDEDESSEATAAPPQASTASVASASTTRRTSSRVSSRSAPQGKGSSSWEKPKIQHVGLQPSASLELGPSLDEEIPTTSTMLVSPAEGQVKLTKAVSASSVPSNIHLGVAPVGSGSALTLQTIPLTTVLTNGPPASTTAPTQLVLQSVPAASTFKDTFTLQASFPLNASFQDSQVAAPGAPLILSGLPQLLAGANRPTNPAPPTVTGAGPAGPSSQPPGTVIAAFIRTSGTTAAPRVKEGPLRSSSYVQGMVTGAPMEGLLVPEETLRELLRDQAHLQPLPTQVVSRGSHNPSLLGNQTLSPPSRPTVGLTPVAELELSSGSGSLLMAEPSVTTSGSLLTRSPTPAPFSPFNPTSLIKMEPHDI
How it was run: as §1

ETV1 = ETV1 (Homo sapiens, UniProt P50549 1-477)
Sequence of ETV1 (P50549 whole entry): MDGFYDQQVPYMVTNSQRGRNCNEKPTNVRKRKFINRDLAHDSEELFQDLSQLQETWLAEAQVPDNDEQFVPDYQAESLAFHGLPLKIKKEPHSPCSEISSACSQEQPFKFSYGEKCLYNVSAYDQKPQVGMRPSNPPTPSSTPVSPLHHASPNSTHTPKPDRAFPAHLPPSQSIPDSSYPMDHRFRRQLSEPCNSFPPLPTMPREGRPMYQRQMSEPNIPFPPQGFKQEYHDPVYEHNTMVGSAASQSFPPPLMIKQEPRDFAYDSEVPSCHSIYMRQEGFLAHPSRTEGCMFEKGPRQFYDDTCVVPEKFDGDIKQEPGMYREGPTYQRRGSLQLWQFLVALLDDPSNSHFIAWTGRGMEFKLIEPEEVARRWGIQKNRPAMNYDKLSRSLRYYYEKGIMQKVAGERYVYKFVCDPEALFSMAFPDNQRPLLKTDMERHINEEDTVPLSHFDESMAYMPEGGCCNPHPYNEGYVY
How it was run: as §1

ERF = biological target: T4, ERF (Homo sapiens, UniProt P50548 1-548)
T4 sequence: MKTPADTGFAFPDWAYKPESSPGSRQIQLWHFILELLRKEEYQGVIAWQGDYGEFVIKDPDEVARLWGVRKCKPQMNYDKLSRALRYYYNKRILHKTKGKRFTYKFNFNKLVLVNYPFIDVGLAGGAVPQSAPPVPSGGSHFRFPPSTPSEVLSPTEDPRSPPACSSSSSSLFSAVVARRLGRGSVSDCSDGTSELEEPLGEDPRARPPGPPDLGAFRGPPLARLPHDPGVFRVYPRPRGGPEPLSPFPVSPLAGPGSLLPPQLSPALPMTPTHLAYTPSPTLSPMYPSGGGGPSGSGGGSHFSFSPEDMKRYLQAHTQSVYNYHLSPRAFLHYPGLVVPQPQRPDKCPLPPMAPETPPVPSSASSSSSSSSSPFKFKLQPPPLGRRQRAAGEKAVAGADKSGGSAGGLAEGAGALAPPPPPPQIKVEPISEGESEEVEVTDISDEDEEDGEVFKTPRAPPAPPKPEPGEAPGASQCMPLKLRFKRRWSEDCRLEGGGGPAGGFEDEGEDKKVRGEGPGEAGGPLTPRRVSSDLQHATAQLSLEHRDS
How it was run: as §1

ETV7 = biological target: T5, ETV7 (Homo sapiens, UniProt Q9Y603 1-341)
T5 sequence: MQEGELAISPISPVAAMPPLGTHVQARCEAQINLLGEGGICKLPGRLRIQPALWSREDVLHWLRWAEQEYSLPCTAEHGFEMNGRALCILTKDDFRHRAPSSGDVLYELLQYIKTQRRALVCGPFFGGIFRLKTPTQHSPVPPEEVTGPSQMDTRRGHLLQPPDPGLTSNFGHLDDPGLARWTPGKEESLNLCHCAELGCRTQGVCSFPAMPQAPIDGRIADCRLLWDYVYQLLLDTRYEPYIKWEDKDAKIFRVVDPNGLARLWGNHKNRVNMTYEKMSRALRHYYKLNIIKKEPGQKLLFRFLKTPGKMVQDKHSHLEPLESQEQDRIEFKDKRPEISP
How it was run: as §1

ETV3 = biological target: T6, ETV3 (Homo sapiens, UniProt P41162-2 1-143)
T6 sequence: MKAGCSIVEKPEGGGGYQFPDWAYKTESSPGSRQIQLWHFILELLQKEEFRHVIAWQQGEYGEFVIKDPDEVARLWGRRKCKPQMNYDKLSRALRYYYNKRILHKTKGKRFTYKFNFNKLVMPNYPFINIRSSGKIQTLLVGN
How it was run: as §1

ETV6 = ETV6 (Homo sapiens, UniProt P41212 1-452)
Sequence of ETV6 (P41212 whole entry): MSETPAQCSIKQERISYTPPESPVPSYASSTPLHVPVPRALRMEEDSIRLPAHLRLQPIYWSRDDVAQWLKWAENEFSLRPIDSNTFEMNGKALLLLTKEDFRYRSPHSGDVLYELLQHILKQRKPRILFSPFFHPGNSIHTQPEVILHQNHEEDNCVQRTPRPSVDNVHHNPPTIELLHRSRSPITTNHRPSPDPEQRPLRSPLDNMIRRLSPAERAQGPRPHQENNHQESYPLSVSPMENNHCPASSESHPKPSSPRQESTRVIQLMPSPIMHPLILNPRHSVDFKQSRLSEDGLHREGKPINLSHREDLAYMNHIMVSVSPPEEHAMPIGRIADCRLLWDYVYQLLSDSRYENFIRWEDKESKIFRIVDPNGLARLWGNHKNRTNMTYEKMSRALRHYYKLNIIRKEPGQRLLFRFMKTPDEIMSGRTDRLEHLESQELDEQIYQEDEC
How it was run: as §1

ELK4 = biological target: T7, ELK4 (Homo sapiens, UniProt P28324-2 1-405)
T7 sequence: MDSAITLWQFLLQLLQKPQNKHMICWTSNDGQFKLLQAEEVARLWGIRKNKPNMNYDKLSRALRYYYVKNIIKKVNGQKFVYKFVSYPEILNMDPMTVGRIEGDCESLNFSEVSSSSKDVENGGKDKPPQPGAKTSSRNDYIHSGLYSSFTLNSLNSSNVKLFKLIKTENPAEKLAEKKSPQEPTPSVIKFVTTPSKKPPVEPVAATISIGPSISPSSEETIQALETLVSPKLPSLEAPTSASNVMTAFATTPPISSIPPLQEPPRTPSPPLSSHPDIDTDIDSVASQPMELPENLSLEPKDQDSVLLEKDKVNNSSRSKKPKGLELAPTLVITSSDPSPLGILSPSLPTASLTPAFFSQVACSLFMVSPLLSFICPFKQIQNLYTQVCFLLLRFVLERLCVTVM
How it was run: as §1

ETV3L = biological target: T8, ETV3L (Homo sapiens, UniProt Q6ZN32 1-361)
T8 sequence: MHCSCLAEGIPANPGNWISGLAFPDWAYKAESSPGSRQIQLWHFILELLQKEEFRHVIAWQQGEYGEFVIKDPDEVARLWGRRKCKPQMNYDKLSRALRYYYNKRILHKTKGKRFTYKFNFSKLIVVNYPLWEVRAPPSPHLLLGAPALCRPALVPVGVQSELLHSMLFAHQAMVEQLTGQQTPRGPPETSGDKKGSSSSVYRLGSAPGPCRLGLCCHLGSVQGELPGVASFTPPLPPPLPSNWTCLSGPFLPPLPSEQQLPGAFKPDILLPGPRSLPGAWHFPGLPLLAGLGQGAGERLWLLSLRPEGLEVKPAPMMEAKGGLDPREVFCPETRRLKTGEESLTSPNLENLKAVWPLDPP
How it was run: as §1

ETS2 = biological target: T9, ETS2 (Homo sapiens, UniProt P15036 1-469)
T9 sequence: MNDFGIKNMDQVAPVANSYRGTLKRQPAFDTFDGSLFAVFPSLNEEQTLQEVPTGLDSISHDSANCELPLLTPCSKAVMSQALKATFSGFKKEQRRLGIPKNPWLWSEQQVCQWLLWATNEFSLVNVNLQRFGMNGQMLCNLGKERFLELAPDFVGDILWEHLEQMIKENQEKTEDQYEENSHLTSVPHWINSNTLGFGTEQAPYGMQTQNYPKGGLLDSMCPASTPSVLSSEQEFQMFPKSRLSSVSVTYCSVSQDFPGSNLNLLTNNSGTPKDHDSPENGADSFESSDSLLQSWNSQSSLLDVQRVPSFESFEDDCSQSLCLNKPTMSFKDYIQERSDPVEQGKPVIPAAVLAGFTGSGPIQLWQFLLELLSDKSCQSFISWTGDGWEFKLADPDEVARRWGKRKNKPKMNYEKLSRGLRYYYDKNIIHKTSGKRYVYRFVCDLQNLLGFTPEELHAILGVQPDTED
How it was run: as §1

Sequence	binding signal (ELK1)	binding signal (GABPA)	binding signal (ELF1)	binding signal (SPI1)	binding signal (SPIB)	binding signal (FEV)	binding signal (ETV5)	binding signal (ELF4)	binding signal (ETV1)	binding signal (ERF)	binding signal (ETV7)	binding signal (ETV3)	binding signal (ETV6)	binding signal (ELK4)	binding signal (ETV3L)	binding signal (ETS2)
CAATGG	1.03 fold enrichment (6-mer frequency, TF over GST control)	1.09 fold enrichment (6-mer frequency, TF over GST control)	1.03 fold enrichment (6-mer frequency, TF over GST control)	1.04 fold enrichment (6-mer frequency, TF over GST control)	1.03 fold enrichment (6-mer frequency, TF over GST control)	1.04 fold enrichment (6-mer frequency, TF over GST control)	1.03 fold enrichment (6-mer frequency, TF over GST control)	1.02 fold enrichment (6-mer frequency, TF over GST control)	1.1 fold enrichment (6-mer frequency, TF over GST control)	1.03 fold enrichment (6-mer frequency, TF over GST control)	1.12 fold enrichment (6-mer frequency, TF over GST control)	1.03 fold enrichment (6-mer frequency, TF over GST control)	1.04 fold enrichment (6-mer frequency, TF over GST control)			
TGGGCA			1.06 fold enrichment (6-mer frequency, TF over GST control)	1.08 fold enrichment (6-mer frequency, TF over GST control)		1.01 fold enrichment (6-mer frequency, TF over GST control)	1.04 fold enrichment (6-mer frequency, TF over GST control)	1.04 fold enrichment (6-mer frequency, TF over GST control)					1.02 fold enrichment (6-mer frequency, TF over GST control)	1.06 fold enrichment (6-mer frequency, TF over GST control)	1.04 fold enrichment (6-mer frequency, TF over GST control)	1.04 fold enrichment (6-mer frequency, TF over GST control)

Source: publication PMC7862700, “An all-to-all approach to the identification of sequence-specific readers for epigenetic DNA modifications on cytosine”
